Experimental data from publication PMC5540273 (PLoS ONE, 2017).
Like-named read-outs stand apart in the source and are kept apart here.

What was measured:
Details in all cases: n = 1
TTK = tested on: TTK
TXK = tested on: TXK
[1] = tested on: TYK2(JH1domain-catalytic)
[2] = tested on: TYK2(JH2domain-pseudokinase)
TYRO3 = tested on: TYRO3
ULK1 = tested on: ULK1
ULK2 = tested on: ULK2
ULK3 = tested on: ULK3
VEGFR2 = tested on: T1, VEGFR2
T1 construct: gene KDR

VPS34 = tested on: T2, VPS34
T2 construct: gene PIK3C3

[3] = concentration: 1 μM, replicates: in singlicate
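Further: KINOMEscan kinase panel screen.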

| Structure (SMILES) | %Inh (TTK; 1 µM) | %Inh (TXK; 1 µM) | %Inh ([1]; 1 µM) | %Inh ([2]; 1 µM) | %Inh (TYRO3; 1 µM) | %Inh (ULK1; 1 µM) | %Inh (ULK2; 1 µM) | %Inh (ULK3; 1 µM) | %Inh (VEGFR2; 1 µM) | %Inh (VPS34; 1 µM) | %Inh (TTK; [3]) | %Inh (TXK; [3]) | %Inh [1, 3] | %Inh [2, 3] | %Inh (TYRO3; [3]) | %Inh (ULK1; [3]) | %Inh (ULK2; [3]) | %Inh (ULK3; [3]) | %Inh (VEGFR2; [3]) | %Inh (VPS34; [3]) |
| --- | --- | --- | --- | --- | --- | --- | --- | --- | --- | --- | --- | --- | --- | --- | --- | --- | --- | --- | --- | --- |
| Cc1ccc(NC(=O)Nc2cccc(C(F)(F)F)c2)cc1 [GSK955403] | 19% | 38% | 24% | 0% | 16% | 0% | 6% | 0% | 0% | 0% | – | – | – | – | – | – | – | – | – | – |
| Cl.Oc1ccc(-c2nc(-c3ccccc3)[nH]c2-c2ccncc2)cc1 [SB-428218] | – | – | – | – | – | – | – | – | – | – | 0% | 8% | 100% | 67% | 0% | 8% | 0% | 6% | 0% | 0% |
| CC(C)(C)c1ccc(C(=O)Nc2cn3cc(-c4cccnc4)ccc3n2)cc1 | – | – | – | – | – | – | – | – | – | – | 9% | 18% | 0% | 19% | 11% | 0% | 14% | 33% | 0% | 12% |
| COc1cccc(-c2cc(-c3c[nH]nc3-c3ccccn3)ccn2)c1 [GW680338] | – | – | – | – | – | – | – | – | – | – | 23% | 0% | 12% | 9% | 0% | 0% | 0% | 7% | 0% | 0% |
| O=C(Nc1n[nH]c2nc(-c3nccs3)c(Br)cc12)C1CCCC1 [SB-742609] | – | – | – | – | – | – | – | – | – | – | 13% | 27% | 18% | 31% | 0% | 5% | 0% | 18% | 0% | 0% |
| Cc1cc(N2Cc3ccccc3C2)nc(Nc2ccc(S(=O)(=O)N3CCOCC3)cc2)n1.Cl [GSK1669917] | – | – | – | – | – | – | – | – | – | – | 0% | 0% | 7% | 0% | 0% | 0% | 0% | 0% | 0% | 0% |
| O=C1NC(=O)C(N2CCc3ccccc32)=C1c1ccccc1Cl [SB-373598] | – | – | – | – | – | – | – | – | – | – | 65% | 28% | 0% | 0% | 0% | 61% | 6% | 39% | 2% | 16% |
| Cn1cncc1-c1ccc2ncnc(Nc3ccc(OCc4ccccc4)cc3)c2c1 [GW320571] | – | – | – | – | – | – | – | – | – | – | 19% | 34% | 29% | 0% | 3% | 25% | 0% | 14% | 0% | 23% |
| COc1ccc(CNC(=O)NC2CCN(c3ccnc(Nc4cc(OC)c(OC)c(OC)c4)n3)C2)cc1 (centres unmarked) [GSK1379748] | – | – | – | – | – | – | – | – | – | – | 0% | 8% | 48% | 31% | 0% | 0% | 0% | 86% | 4% | 7% |
| Cc1cccc(-c2nc(C)cc(Nc3ccncc3)n2)n1 [GSK257997] | – | – | – | – | – | – | – | – | – | – | 0% | 0% | 0% | 15% | 21% | 0% | 0% | 6% | 0% | 11% |
| Nc1ncnc2[nH]c(-c3ccccc3)nc12 [AH5015] | – | – | – | – | – | – | – | – | – | – | 0% | 34% | 38% | 99.3% | 0% | 33% | 5% | 20% | 0% | 0% |
| Cc1ccc(-c2cc(-c3c[nH]nc3-c3ccccn3)ccn2)cc1 [GW684088] | – | – | – | – | – | – | – | – | – | – | 0% | 0% | 18% | 22% | 0% | 0% | 0% | 3% | 22% | 0% |
| Cn1ccc2ncnc(Oc3cccc(C(=O)Nc4ccccc4)c3)c21 | – | – | – | – | – | – | – | – | – | – | 0% | 0% | 0% | 0% | 0% | 0% | 6% | 9% | 59% | 11% |
| O=c1cc(N2CCOCC2)nc2n(Cc3cccc(Cl)c3Cl)ccn12 [GSK2286295] | – | – | – | – | – | – | – | – | – | – | 0% | 19% | 4% | 0% | 0% | 12% | 0% | 0% | 0% | 97% |
| CCn1c(-c2ccccn2)nc2cnccc21 [SB-736398] | – | – | – | – | – | – | – | – | – | – | 0% | 10% | 21% | 45% | 0% | 8% | 0% | 0% | 0% | 4% |
| Cc1nnc(-c2ccc3occ(-c4ccc(S(C)=O)cc4)c3c2)[nH]1 (centres unmarked) | – | – | – | – | – | – | – | – | – | – | 8% | 0% | 8% | 59% | 0% | 4% | 23% | 14% | 1% | 88% |
| Cl.O=C(Nc1cccc(-c2nn3ncccc3c2-c2ccnc(Nc3cccnc3)n2)c1)c1c(F)cccc1F [GSK312879] | – | – | – | – | – | – | – | – | – | – | 0% | 1% | 12% | 19% | 0% | 34% | 0% | 5% | 0% | 0% |
